Compound activity deposited in PubChem BioAssay by several laboratories.
E coli growth-1: inhibitors of Escherichia coli growth; AID 1053175; OD600 absorbance (concentration not given with the values); OD600, 23 h; active compounds read low; 330,000 tested, 0.21% active;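 active = OD600 absorbance below the run mean of sample wells minus 3.6 SD, in any replicate, cut at about 0.56 in these data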
phage Ecoli inh: E. coli growth loss with phage present; growth absorbance; inhibition, % at 11.9 µM; 360,000 tested, 0.26% active; in the data active = inhibition above about 11%
AddAB inh: less growth of phage-infected E. coli with AddAB | E. coli expressing H. pylori AddAB, absorbance growth | inhibition, % at 11.9 µM | 330,000 tested, 0.29% active | AID 435030; in the data active = inhibition above about 12%
Tat transport: inhibitors of E. coli Tat protein transport. E. coli MC4100 TorA-mCherry Tat export, fluorescence. inhibition, % at 10 µM. 340,000 tested, 0.036% active;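 active = mean replicate inhibition at least 50% and at least half of replicates individually reaching 50%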;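 note: exported cargo escapes ClpAP degradation while cytoplasmic cargo is degraded and loses fluorescence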
E coli growth-2: bacterial growth inhibition, counter-screen for AddAB inhibitors. E. coli V3065 growth, OD600 absorbance, 18 h. inhibition, % at 11.9 µM. 330,000 tested, 0.27% active. AID 449728;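 active = inhibition above the campaign's mean inhibition across all tested compounds plus 3 SD, cut at about 9.9% in these data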;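 note: uninfected addAB+ strain grown without phage in ampicillin broth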
Numbers stand for hits; - = inactive; ? = inconclusive; . = no result given. In the library only some 0.5% were active in any assay of this set; here they are far more common.

SMILES	E coli growth-1	phage Ecoli inh	AddAB inh	Tat transport	E coli growth-2
COc1ccc2cc(C(=O)C3CCCN(C(=O)Cc4c(C)noc4C)C3)ccc2c1 (stereo not drawn)	0.54	-	-	-	-
CCCCNC(=O)CN1C(=O)NC(CCc2ccccc2)C1=O (stereo not drawn)	-	-	-	-	-
CC1=NN(C(N)=S)C(=O)C1N=Nc1ccc(C)c(Br)c1 (stereo not drawn)	-	-	-	-	13
CC1(C)CC(=O)C=C(NCCN2CCN(C(=O)Nc3ccccc3)CC2)C1	-	-	-	52	-
CCCC(=O)Oc1cccc(C2NC(=O)c3ccccc3O2)c1 (stereo not drawn)	-	-	-	-	-
Cc1ccc(Cl)cc1NC(=O)CC1NC2CCCCC2NC1=O (stereo not drawn)	-	-	-	-	-
O=C(Nc1ccc(Cl)c(Cl)c1)Nc1ccon1	0.54	-	-	-	-
O=C(c1ccco1)N1CCN(Cc2ccccc2F)CC1	-	-	-	-	-
N#CCC(=O)Nc1ccc(C(=O)OC(C(=O)Nc2ccc([N+](=O)[O-])cc2Br)c2ccccc2)cc1 (stereo not drawn)	-	-	.	-	.
Cc1ccc(NC(=O)COc2ccccc2[N+](=O)[O-])nc1	-	-	-	-	-
CCCCCCCCCCCCN1[C@@H](CC(=O)O)c2cc(C(F)(F)F)ccc2S1(=O)=O	.	-	-	52	-
O=[N+]([O-])c1cccc(SSc2cccc([N+](=O)[O-])c2)c1	0.54	-	.	-	.
NC(N)=N/N=C/c1ccc(OCc2ccc(Cl)cc2)cc1	.	-	-	-	-
O=C(Nc1ccc(Cl)c(Cl)c1)Nc1ccccc1O	0.46	-	-	-	-
Nc1cccc([N+](=O)[O-])c1	-	-	-	-	-
c1ccc2c3c([nH]c2c1)-c1[nH]ncc1CC3	-	-	-	-	-
O=[N+]([O-])c1ccc(C=Nc2ccc(Cl)c([N+](=O)[O-])c2)s1	.	-	.	-	.
Cc1cc(C)cc(N=Cc2ccc([N+](=O)[O-])s2)c1	0.54	-	-	-	-
Cc1ccc(NC(=O)CCn2nc([N+](=O)[O-])cc2C)nc1	-	-	-	-	-
N#CC1C(=O)NC(=O)C(C#N)C12CCCCC2 (stereo not drawn)	.	-	.	.	.
CC(Sc1nnc(-c2cccs2)n1-c1ccccc1)C(=O)NCc1ccco1 (stereo not drawn)	-	-	-	-	-
N=C(N)SCc1cn(-c2ccccc2)nc1-c1ccc(Br)cc1	0.069	-	.	-	.
CCOc1cc(C2Nc3cccc4cccc(c34)N2)ccc1O	-	.	-	-	-
O=C(Cn1cnc2ccccc2c1=O)Nc1ccc2c(c1)OCO2	-	-	-	-	-
CC(C)CC1(C(=O)O)NC(c2ccccc2O)C2C(=O)N(C(C)C)C(=O)C21 (stereo not drawn)	-	-	-	-	-
SMILES	E coli growth-1	phage Ecoli inh	AddAB inh	Tat transport	E coli growth-2
Cc1cc2ncn(N=Cc3ccc4c(c3)OCO4)c2cc1C	-	.	.	.	.
NC(N)=NN=Cc1ccc(OCc2ccc(Cl)cc2Cl)cc1	0.048	.	.	.	.
NC(=S)n1[nH]c(-c2ccc([N+](=O)[O-])cc2)c(N=Nc2ccc(O)cc2)c1=O	-	-	-	-	17
OC(CNCCC1C=Nc2ccccc21)Cn1c2ccc(Cl)cc2c2cc(Cl)ccc21 (stereo not drawn)	0.054	-	-	-	-
CCCN(CCC)Cc1c(C(=O)NN=C/C(C)=C\c2ccccc2)nnn1-c1nonc1N	-	.	.	.	.
Cc1ccc(-c2csc(N=C(N)N)n2)c(C)c1	0.44	-	-	.	-
FC(F)(F)c1cc(CCN2CCNCC2CC2CCCCC2)cc(C(F)(F)F)c1 (stereo not drawn)	0.46	.	.	.	.
CCc1nc2c(OCc3ccc(OC)cc3)cccn2c1N(C)C(=O)c1ccncc1	.	-	.	.	.
O=C(Nc1ccc([N+](=O)[O-])cc1)Nc1ccc(Cl)cc1F	-	-	-	-	9.8
CC1C(NC(=O)C(=NOC(C)(C)C(=O)O)c2csc(N)n2)C(=O)N1S(=O)(=O)O (stereo not drawn)	0.059	.	.	.	.
Oc1ccc(N=Cc2ccc(O)c(O)c2)cc1	-	.	-	-	-
O=C(CNc1cccc(C(F)(F)F)c1)NN=CC1CCCCC1	-	.	.	.	.
COCc1cc(C=NNC(=O)Cc2ccc(Cl)cc2)ccc1OC	0.25	.	.	.	.
CC(=O)OCC1=C(C(=O)O)N2C(=O)C(NC(=O)C(C)Cn3nc(C)c(Cl)c3C)C2SC1 (stereo not drawn)	-	-	-	-	-
COc1ccccc1NS(=O)(=O)c1cccc(C(=O)NN=Cc2ccc([N+](=O)[O-])o2)c1	-	.	.	.	.
CCn1c(C)nc2cc(C(=O)N/N=C/c3ccc(O)c(O)c3O)ccc21	.	21	.	-	.
CC(=O)c1ccc2cc3c(cc2c1)OCO3	.	-	.	.	.
CCCCCCCNC(=O)C1(CC2CC(c3cccc(Br)c3)=NO2)CCNCC1 (stereo not drawn)	0.048	-	-	-	-
COc1ccc(CNCc2ccc(F)cc2)c(OC)c1	-	-	-	-	-
Cc1cc(C(=O)NN=Cc2ccc([N+](=O)[O-])s2)n[nH]1	0.46	.	.	.	.
Cc1ccc(Nc2cc(C)c3ccc(O)cc3n2)cc1C	.	-	-	-	-
Cc1cc(C(=O)N/N=C/c2cccs2)n[nH]1	.	-	-	-	-
CCn1c(CCn2c3ccccc3c3ccccc32)n[nH]c1=S	-	-	-	50	-
FC(F)(F)c1cccc(CNC(=S)Nc2ccccc2)c1	-	-	-	-	-
COCCNC(=O)c1csc(Nc2cccc3ccccc23)n1	-	-	-	-	-
SMILES	E coli growth-1	phage Ecoli inh	AddAB inh	Tat transport	E coli growth-2
Nc1nc(Nc2cccc(F)c2)nc2ccccc12	0.47	-	-	-	-
O=C(Nc1cccnc1)Nc1ccc(F)c(Cl)c1	0.54	-	-	-	-
CCc1cc2c(N3CCN(c4ccccc4)CC3)ncnc2s1	-	-	-	-	-
CCOc1ccc(C2Nc3cccc4cccc(c34)N2)cc1OC	0.56	-	-	-	-
CCCCCCCCCCCCCCCC[N+](C)(C)CC	0.061	-	-	-	-
OC(COC(c1ccccc1)c1ccccc1)CN1CCN(c2ccccn2)CC1 (stereo not drawn)	-	-	-	-	-
COc1ccc(S(=O)(=O)NCCc2ccccc2)c2cccnc12	-	-	-	-	-
Cc1nc2ccc(NC(=O)C3CCN(S(=O)(=O)c4cccs4)CC3)cc2s1	-	-	-	?	-
Cc1noc(NS(=O)(=O)c2ccc(NC(=O)CCn3c(=O)oc4ccccc43)cc2)c1C	-	-	-	-	10
CCCCCC(=O)NNC(=S)NC(C)=O	0.48	-	-	-	-
CC1CCN(C(=O)c2ccc(S(=O)(=O)N3CCCCCC3)cc2)CC1	-	-	-	-	-
C=CCn1c(SCC(=O)NC2CCCC2)nnc1-c1ccccn1	-	-	-	-	-
S=C(NCc1ccccc1)Nc1ccc(Cl)cc1	-	-	-	-	-
Cc1nnc(SCC2=C(C(=O)O)N3C(=O)C(NC(=O)Cn4ncc(Cl)c4C)C3SC2)s1 (stereo not drawn)	0.44	-	-	-	-
